“And” between values parts separate entries of the source, which are not always exact repeats. Equal values may be shown once. The whole screen tested about 5,500 compounds, of which about 2,000 (36%) were called active. Another 18% or so got no clear call; they are omitted. No stated cut-off is given here; in the data, active means normalized growth mostly below about 0.91 (no sharp cut-off); inconclusive means no clear call, values can overlap the other calls; inactive means mostly above about 0.92. The list shows a part of the results.
Experiment: chemical genetic growth profiling, strain panel (AID 1159580);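 further: tested at 20 µM; growth read once vehicle control cultures reached saturation at 30 °C; 1 = growth at the plate median or of vehicle wells; lower values mean less growth of the strain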
Settings: S. cerevisiae deletion strains, growth OD

Measured: normalized growth

CNc1ccccc1C(=O)N1CCc2c([nH]c3ccccc23)C1=O
inactive: locus YAL021C, strain ccr4, active compounds read low 0.962 | locus YAL026C, strain drs2, active compounds read low 1 | locus YAL030W, strain snc1, active compounds read low 0.995 | locus YBL061C, strain skt5, active compounds read low 1 | locus YBR009C, strain hhf1, active compounds read low 0.981 | locus YBR021W, strain FUR4, active compounds read low 0.954 | locus YBR023C, strain chs3, active compounds read low 1 | locus YBR171W, strain sec66, active compounds read low 0.991 | locus YBR229C, strain ROT2, active compounds read low 1.01 | locus YBR231C, strain swc5, active compounds read low 0.996 | locus YBR279W, strain paf1, active compounds read low 0.992 | locus YCL011C, strain gbp2, active compounds read low 0.983 | locus YCL016C, strain dcc1, active compounds read low 0.981 | locus YCL029C, strain bik1, active compounds read low 0.996 | locus YCL069W, strain vba3, active compounds read low 0.987 | locus YCR088W, strain abp1, active compounds read low 1 | locus YDL005C, strain med2, active compounds read low 0.997 | locus YDL035C, strain GPR1, active compounds read low 0.995 | locus YDL040C, strain nat1, active compounds read low 0.99 | locus YDL074C, strain BRE1, active compounds read low 0.976 | locus YDL101C, strain DUN1, active compounds read low 1.02 | locus YDL185W, strain tfp1, active compounds read low 0.996 | locus YDL192W, strain arf1, active compounds read low 0.975 | locus YDR001C, strain nth1, active compounds read low 0.98 | locus YDR069C, strain doa4, active compounds read low 0.966 | locus YDR101C, strain arx1, active compounds read low 0.964 | locus YDR137W, strain rgp1, active compounds read low 0.991 | locus YDR159W, strain sac3, active compounds read low 1.03 | locus YDR162C, strain NBP2, active compounds read low 1.01 | locus YDR195W, strain ref2 1.01 | locus YDR297W, strain sur2, active compounds read low 1 | locus YDR318W, strain mcm21, active compounds read low 0.997 | locus YDR334W, strain swr1, active compounds read low 0.991 | locus YDR335W, strain msn5, active compounds read low 0.996 | locus YDR388W, active compounds read low 0.979 | locus YDR392W, strain spt3, active compounds read low 0.908 | locus YDR502C, strain sam2, active compounds read low 0.967 | locus YEL003W, strain gim4, active compounds read low 0.987 | locus YEL037C, strain rad23, active compounds read low 0.992 | locus YEL061C, strain CIN8 (second series), active compounds read low 0.989 | locus YEL061C, strain CIN8, active compounds read low 1.01 | locus YER015W, strain faa2, active compounds read low 0.992 | locus YER016W, strain bim1, active compounds read low 0.985 | locus YER110C, active compounds read low 0.986 | locus YER111C, strain swi4, active compounds read low 1 | locus YER155C, strain BEM2 (second series), active compounds read low 1.01 | locus YER155C, strain BEM2, active compounds read low 0.997 | locus YER167W, strain BCK2, active compounds read low 1 | locus YFR010W, strain ubp6, active compounds read low 0.965 | locus YGL078C, strain dbp3, active compounds read low 0.971 | locus YGL086W, strain mad1, active compounds read low 0.964 | locus YGL167C, strain pmr1, active compounds read low 0.98 | locus YGL173C, strain kem1, active compounds read low 0.997 | locus YGL227W, strain vid30, active compounds read low 1 | locus YGL240W, strain doc1, active compounds read low 1 | locus YGL248W, strain PDE1, active compounds read low 1.02 | locus YGL253W, strain hxk2, active compounds read low 0.989 | locus YGR078C, strain PAC10, active compounds read low 1.01 | locus YGR135W, strain pre9, active compounds read low 1 | locus YGR229C, strain SMI1, active compounds read low 1 | locus YGR252W, strain gcn5, active compounds read low 0.924 | locus YHR013C, strain ard1, active compounds read low 0.958 | locus YHR027C, strain rpn1, active compounds read low 0.991 | locus YHR030C, strain SLT2, active compounds read low 1.01 and 0.995 | locus YHR079C, strain IRE1 (second series), active compounds read low 0.981 | locus YHR079C, strain IRE1, active compounds read low 0.986 | locus YHR094C, strain hxt1, active compounds read low 0.984 | locus YHR129C, strain ARP1, active compounds read low 1.01 | locus YHR142W, strain chs7, active compounds read low 0.975 | locus YHR200W, strain rpn10, active compounds read low 0.987 | locus YIL066C, strain RNR3, active compounds read low 1.01 | locus YIL073C, strain SPO22, active compounds read low 0.957 | locus YIL125W, strain kgd1, active compounds read low 0.968 | locus YIR030C, strain dcg1, active compounds read low 0.975 | locus YJL092W, strain hpr5, active compounds read low 0.991 | locus YJL095W, strain BCK1 (second series), active compounds read low 1.01 | locus YJL095W, strain BCK1, active compounds read low 1.01 and 1.06 | locus YJL115W, strain asf1, active compounds read low 0.976 | locus YJL129C, strain trk1, active compounds read low 0.982 | locus YJL134W, strain LCB3, active compounds read low 1.01 | locus YJL154C, strain vps35, active compounds read low 0.989 | locus YJL164C, strain tpk1, active compounds read low 0.963 | locus YJL166W, strain qcr8, active compounds read low 0.992 | locus YJL168C, strain set2, active compounds read low 0.989 | locus YJL187C, strain SWE1 (second series), active compounds read low 1 | locus YJL187C, strain SWE1, active compounds read low 0.981 | locus YJR043C, strain POL32, active compounds read low 0.986 | locus YJR066W, strain TOR1, active compounds read low 0.94 | locus YJR075W, strain HOC1, active compounds read low 1 | locus YKL009W, strain mrt4, active compounds read low 0.949 | locus YKL068W, active compounds read low 1 | locus YKL085W, strain MDH1 (second series), active compounds read low 0.994 | locus YKL085W, strain MDH1, active compounds read low 0.994 | locus YKL160W, strain elf1, active compounds read low 0.973 | locus YKR001C, strain vps1, active compounds read low 0.941 | locus YKR026C, strain gcn3, active compounds read low 1.01 | locus YKR091W, strain srl3, active compounds read low 0.989 | locus YLL001W, strain dnm1, active compounds read low 0.982 | locus YLL026W, active compounds read low 1 | locus YLL041C, strain sdh2, active compounds read low 1 | locus YLR027C, strain aat2, active compounds read low 0.995 | locus YLR039C, strain RIC1, active compounds read low 0.812 | locus YLR058C, strain SHM2, active compounds read low 1.01 | locus YLR102C, strain apc9, active compounds read low 0.977 | locus YLR113W, strain HOG1, active compounds read low 1.1 | locus YLR221C, strain rsa3, active compounds read low 1.01 | locus YLR258W, strain gsy2, active compounds read low 0.993 | locus YLR262C, strain YPT6 (second series), active compounds read low 0.975 | locus YLR262C, strain YPT6, active compounds read low 0.823 | locus YLR268W, strain sec22, active compounds read low 0.954 | locus YLR320W, strain mms22, active compounds read low 1 | locus YLR330W, strain CHS5, active compounds read low 1.01 | locus YLR342W, strain FKS1 (second series), active compounds read low 0.998 | locus YLR342W, strain FKS1, active compounds read low 0.991 | locus YLR357W, strain rsc2, active compounds read low 0.973 | locus YLR370C, strain arc18, active compounds read low 0.998 | locus YLR371W, strain rom2, active compounds read low 0.986 | locus YLR384C, strain iki3, active compounds read low 1.02 | locus YLR418C, strain cdc73, active compounds read low 0.917 | locus YML016C, strain PPZ1, active compounds read low 1.02 | locus YML032C, strain rad52, active compounds read low 0.989 | locus YML120C, strain ndi1, active compounds read low 0.983 | locus YML124C, strain tub3, active compounds read low 0.985 | locus YMR058W, strain fet3, active compounds read low 0.994 | locus YMR078C, strain ctf18, active compounds read low 0.986 | locus YMR125W, strain sto1, active compounds read low 0.965 | locus YMR129W, active compounds read low 0.988 | locus YMR205C, strain PFK2, active compounds read low 0.984 | locus YMR223W, strain ubp8, active compounds read low 1 | locus YMR231W, strain pep5, active compounds read low 0.999 | locus YMR263W, strain SAP30, active compounds read low 1.01 | locus YMR307W, strain GAS1, active compounds read low 0.949 | locus YNL067W, strain RPL9B, active compounds read low 1.01 | locus YNL071W, strain lat1, active compounds read low 0.993 | locus YNL153C, strain GIM3, active compounds read low 1.01 | locus YNL183C, strain NPR1, active compounds read low 1.01 | locus YNL209W, strain ssb2, active compounds read low 0.985 | locus YNL233W, strain BNI4, active compounds read low 0.996 | locus YNL248C, strain rpa49, active compounds read low 0.986 | locus YNL250W, strain rad50, active compounds read low 1 | locus YNL271C, strain bni1, active compounds read low 0.989 | locus YNL298W, strain CLA4, active compounds read low 0.977 | locus YNL307C, strain MCK1, active compounds read low 0.985 | locus YNL322C, strain KRE1 (second series), active compounds read low 1 | locus YNL322C, strain KRE1, active compounds read low 1.01 | locus YNR049C, strain mso1, active compounds read low 0.989 | locus YNR052C, strain pop2, active compounds read low 1.02 | locus YOL006C, strain TOP1, active compounds read low 0.974 | locus YOL012C, strain htz1 0.736 | locus YOL147C, strain pex11, active compounds read low 0.979 | locus YOR001W, strain rrp6, active compounds read low 1.01 | locus YOR061W, strain CKA2, active compounds read low 1.01 | locus YOR069W, strain VPS5, active compounds read low 1.01 | locus YOR070C, strain gyp1, active compounds read low 0.985 | locus YOR080W, strain dia2, active compounds read low 1 | locus YOR083W, strain WHI5, active compounds read low 0.967 | locus YOR106W, strain vam3, active compounds read low 0.924 | locus YOR136W, strain idh2, active compounds read low 0.974 | locus YOR144C, strain elg1, active compounds read low 0.979 | locus YOR184W, strain ser1, active compounds read low 0.979 | locus YOR231W, strain MKK1, active compounds read low 1.01 | locus YOR265W, strain rbl2, active compounds read low 1 | locus YOR270C, strain vph1, active compounds read low 0.979 | locus YOR290C, strain snf2, active compounds read low 0.944 | locus YOR316C, strain cot1, active compounds read low 0.982 | locus YPL051W, strain arl3, active compounds read low 0.982 | locus YPL055C, strain LGE1, active compounds read low 0.991 | locus YPL078C, strain atp4, active compounds read low 0.973 | locus YPL106C, strain sse1, active compounds read low 0.997 | locus YPL240C, strain hsp82, active compounds read low 0.986 | locus YPL241C, strain CIN2, active compounds read low 1 | locus YPL256C, strain CLN2, active compounds read low 1 | locus YPR119W, strain clb2, active compounds read low 0.978 | locus YPR141C, strain kar3, active compounds read low 0.994 | locus YPR163C, strain tif3, active compounds read low 0.99 | locus YPR167C, strain met16, active compounds read low 0.989 | strain wtn01, active compounds read low 0.961
